# Data taken from the supplement of paper PMC9135407.
# “And” between values parts separate entries of the source, which are not always exact repeats. Equal entries are not always repeated. Structures can show the parent of a compound that is named as a salt. Screen size: about 5,800 compounds; about 620 (11%) showed activity. What follows is part of a selection rich in actives, with near analogues and random picks from the rest. Values without a mark were called inactive.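 The calls were made as follows: active = score above a cut-off or among the top three wells of a plate; in these data no inactive exceeds 0.85.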
# Test system: primary human hepatic stellate cells (donor 1)
# Test: scaled lipid accumulation score (0 = DMSO-like, 1 = nortriptyline-like); higher = stronger HSC inactivation (lipid re-accumulation), active = hit call of the paper
# Details: 48 h
# [1] = library stock concentration: 10 mM
# [2] = library stock concentration: 3.33 mM
# [3] = library stock concentration: 6.1 mM
# [4] = library stock concentration: 1 mM
# [5] = library stock concentration: 400 uM
# [6] = library stock concentration: 2 mM
# [7] = library stock concentration: 80 uM
smiles,measurement,setting,value
Nc1nccc(-c2ccc3noc(-c4ccc(Cl)cc4)c3c2)n1 [PIM 1 Inhibitor 2],scaled lipid accumulation score,[1],≤ 0
CCNc1nc2c(ncn2[C@H]2C[C@H](O)[C@@H](CO)O2)c(=O)[nH]1 [N2-Ethyl-2'-deoxyguanosine],scaled lipid accumulation score,[1],≤ 0
N.N.N.N.N.N.N.N.N.N.N.N.N.N.O.O.[Cl-].[Cl-].[Cl-].[Cl-].[Cl-].[Cl-].[Ru+4].[Ru+5].[Ru+5] [Ruthenium red],scaled lipid accumulation score,[1],≤ 0
CC(C)=CCC/C(C)=C/CC/C(C)=C/CC/C(C)=C/CC/C(C)=C/CC/C(C)=C/CC1=C(C)C(=O)c2ccccc2C1=O [Vitamin K2],scaled lipid accumulation score,,0.008
CN1CCN(C2=Nc3cc(Cl)ccc3Nc3ccccc32)CC1 [Clozapine] [listing 1 of 2 here],scaled lipid accumulation score,[2],0.105
same,scaled lipid accumulation score,[3],0.429 and 0.648
same,scaled lipid accumulation score,[1],0.755 and 0.578
same,scaled lipid accumulation score,library stock concentration: 15.3 mM,0.769
Cc1cc2c(s1)Nc1ccccc1N=C2N1CCN(C)CC1 [Olanzapine],scaled lipid accumulation score,[2],0.171
same,scaled lipid accumulation score,library stock concentration: 6.4 mM,0.341 and ≤ 0
same,scaled lipid accumulation score,[1],0.232
CN1CCN(C2=Nc3cc(Cl)ccc3Nc3ccccc32)CC1 [Clozapine] [listing 2 of 2 here],scaled lipid accumulation score,[1],0.967 (active)
Cc1cc2c(s1)Nc1ccccc1N=C2N1CCN(C)CC1,scaled lipid accumulation score,library stock concentration: 9.9 mM,0.228
O=C(O)CCC/C=C\C[C@@H]1[C@@H](CC[C@@H](O)CCc2cccc(C(F)(F)F)c2)[C@H](O)C[C@@H]1O,scaled lipid accumulation score,[4],≤ 0
CCN(CC)CCNC(=O)c1cc(S(C)(=O)=O)ccc1OC [Tiapride hydrochloride],scaled lipid accumulation score,,0.066
same,scaled lipid accumulation score,[1],≤ 0 and ≤ -0.027
CCCCOc1cc(C(=O)NCCN(CC)CC)c2ccccc2n1 [Dibucaine],scaled lipid accumulation score,,0.284
CCCCOc1cc(C(=O)NCCN(CC)CC)c2ccccc2n1 [Dibucaine HCl],scaled lipid accumulation score,[2],0.253
CCCCOc1cc(C(=O)NCCN(CC)CC)c2ccccc2n1 [Dibucaine hydrochloride],scaled lipid accumulation score,library stock concentration: 5.3 mM,0.662
same,scaled lipid accumulation score,[1],≤ 0
CCCCOc1cc(C(=O)NCCN(CC)CC)c2ccccc2n1.Cl [Dibucaine HCl],scaled lipid accumulation score,[1],0.977 (active)
CS(=O)(=O)NC(=O)CCC/C=C\C[C@H]1C(=O)C[C@@H](O)[C@@H]1/C=C/[C@@H](O)COc1ccccc1 [Sulprostone],scaled lipid accumulation score,[4],≤ 0
O=C1NC(=O)C(c2cnc3ccccn23)=C1c1cn2c3c(cc(F)cc13)CN(C(=O)N1CCCCC1)CC2 [listing 1 of 2 here],scaled lipid accumulation score,[5],0.836
same,scaled lipid accumulation score,[6],0.699
O=C1NC(=O)C(c2cnc3ccccn23)=C1c1cn2c3c(cc(F)cc13)CN(C(=O)N1CCCCC1)CC2 [listing 2 of 2 here],scaled lipid accumulation score,[7],0.956 (active)
same,scaled lipid accumulation score,[1],0.857 (active)
CC(=O)N[C@H]1[C@H]([C@H](O)[C@H](O)CO)OC(C(=O)O)=C[C@@H]1NC(=N)N [Zanamivir],scaled lipid accumulation score,[2],≤ 0
same,scaled lipid accumulation score,[1],≤ 0
COc1ccc(C(=O)/C(Br)=C\C(=O)O)cc1 [Bromebric acid],scaled lipid accumulation score,library stock concentration: 7 mM,≤ -0.006
NC(N)=NC(=O)c1nc(Cl)c(N)nc1N,scaled lipid accumulation score,[1],≤ 0
n(c1N)c(N(CC)C(C)C)c(nc1C(=O)\N=C(\N)/N)Cl [5-(N-Ethyl-N-isopropyl)amiloride],scaled lipid accumulation score,[1],1.07 (active)
"CN(C)c1nc(N)c(C(=O)NC(=N)N)nc1Cl [5-(N,N-Dimethyl)amiloride hydrochloride]",scaled lipid accumulation score,[1],≤ 0
"c(c1N)(C(=O)\N=C(\N)/N)nc(c(N2CCCCCC2)n1)Cl [5-(N,N-hexamethylene)amiloride]",scaled lipid accumulation score,[1],1.13 (active)
O=C(O)CCCC=CCC1C(=O)CC(O)C1C=CC(O)CCc1ccccc1 (stereo unspecified) [17-Phenyl-trinor-prostaglandin E2],scaled lipid accumulation score,[4],≤ -0.021
O=C(O)CCCC=CCC1C(=O)CC(O)C1C=CC(O)CCc1ccccc1 (stereo unspecified) [17-phenyl trinor Prostaglandin E2],scaled lipid accumulation score,[4],≤ 0
O=C(O)c1cc(N(Cc2ccccc2O)Cc2cc(O)ccc2O)ccc1O [Lavendustin A],scaled lipid accumulation score,library stock concentration: 13.1 mM,≤ -0.007
O=C(O)C(Cc1ccccc1[N+](=O)[O-])=NNc1nc(-c2ccc(Cl)c(Cl)c2)cs1,scaled lipid accumulation score,[2],0.038
same,scaled lipid accumulation score,[1],≤ 0
Nc1ccc(S(=O)(=O)O)cc1.Nc1ccc(S(=O)(=O)O)cc1.[Zn] [Sulfanilate zinc],scaled lipid accumulation score,library stock concentration: 4.9 mM,≤ 0
O=C1NC(=O)/C(=C/c2ccc(-c3ccc(F)cc3O)o2)S1 [listing 1 of 2 here],scaled lipid accumulation score,[5],0.064
same,scaled lipid accumulation score,[4],0.034
same,scaled lipid accumulation score,[6],0.304
same,scaled lipid accumulation score,[2],0.132
same,scaled lipid accumulation score,[1],0.526 and 0.759
O=C1NC(=O)/C(=C/c2ccc(-c3ccc(F)cc3O)o2)S1 [listing 2 of 2 here],scaled lipid accumulation score,[1],1.66 (active)
O=C1NC(=O)C(=Cc2ccc(-c3ccc(F)cc3)o2)S1 (stereo in doubt),scaled lipid accumulation score,[2],0.028
same,scaled lipid accumulation score,[1],≤ 0
"CCCCCCCCC=CCC=CCC=CCCCC(=O)O [5(Z),8(Z),11(Z)-Eicosatrienoic Acid]",scaled lipid accumulation score,[4],0.072
OC[C@H]1NC[C@H](O)[C@@H](O)[C@@H]1O [1-Deoxynojirimycin hydrochloride],scaled lipid accumulation score,[1],≤ -0.07
CNC(=O)[C@H]1O[C@@H](n2cnc3c(NCc4cccc(I)c4)nc(Cl)nc32)[C@H](O)[C@@H]1O [Chloro-IB-MECA],scaled lipid accumulation score,[1],≤ -0.07
CNC(=O)[C@H]1O[C@@H](n2cnc3c(NCc4cccc(I)c4)nc(Cl)nc32)[C@H](O)[C@@H]1O,scaled lipid accumulation score,[1],0.019
Cc1cc(CS(=O)(=O)c2ccccc2)cc(OCc2ccc(CN3CCC[C@@H]3CO)cc2)c1 [listing 1 of 2 here],scaled lipid accumulation score,[2],≤ -0.009
Cc1cc(CS(=O)(=O)c2ccccc2)cc(OCc2ccc(CN3CCC[C@@H]3CO)cc2)c1 [listing 2 of 2 here],scaled lipid accumulation score,[1],1.03 (active)
CCCCC[C@H](O)/C=C/[C@@H]1[C@@H](CCCCCCC(=O)O)[C@H](O)C[C@H]1O [Prostaglandin F1.beta.],scaled lipid accumulation score,[4],≤ 0
COc1ccc2c3n(c(=NC(=O)c4cccnc4)nc2c1OC)CCN3,scaled lipid accumulation score,[5],≤ -0.005
same,scaled lipid accumulation score,[6],≤ -0.005
same,scaled lipid accumulation score,[1],≤ -0.005
CCCCC[C@H](O)/C=C/[C@H]1CC[C@@H](O)[C@@H]1C/C=C\CCCC(=O)O [11-deoxy Prostaglandin F2.beta.],scaled lipid accumulation score,[4],≤ 0
CCCCCCCCCCC1=C(C)C(=O)C(OC)=C(OC)C1=O [Decylubiquinone],scaled lipid accumulation score,library stock concentration: 15.5 mM,≤ -0.021
CCC1(C)OC(=O)N(C)C1=O (stereo unspecified),scaled lipid accumulation score,[1],≤ 0
CCN1CCN(Cc2ccc(Nc3ncc(F)c(-c4cc(F)c5nc(C)n(C(C)C)c5c4)n3)nc2)CC1.CS(=O)(=O)O,scaled lipid accumulation score,[2],0.963 (active)
same,scaled lipid accumulation score,[1],0.943 (active)
CCN1CCN(Cc2ccc(Nc3ncc(F)c(-c4cc(F)c5nc(C)n(C(C)C)c5c4)n3)nc2)CC1 [Abemaciclib] [listing 1 of 2 here],scaled lipid accumulation score,[6],0.882 (active)
CCN1CCN(Cc2ccc(Nc3ncc(F)c(-c4cc(F)c5nc(C)n(C(C)C)c5c4)n3)nc2)CC1 [Abemaciclib] [listing 2 of 2 here],scaled lipid accumulation score,[7],0.332
same,scaled lipid accumulation score,[5],0.55
same,scaled lipid accumulation score,[1],0.691
CC(=O)N[C@@H](CSC/C=C(\C)CCC=C(C)C)C(=O)O [N-Acetyl-S-geranyl-L-cysteine],scaled lipid accumulation score,[4],≤ -0.021
CCC(=O)O[C@H]1CC[C@H]2[C@@H]3CCc4cc(O)ccc4[C@H]3CC[C@]12C [Estradiol propionate],scaled lipid accumulation score,[3],0.254
same,scaled lipid accumulation score,[1],0.443
O=C1OC2(c3ccc(O)cc3Oc3cc(OS(=O)(=O)c4c(F)c(F)c(F)c(F)c4F)ccc32)c2ccccc21 (stereo unspecified) [Pentafluorobenzenesulfonyl fluorescein],scaled lipid accumulation score,[4],≤ 0
CO[C@H]1C[C@@H]2CC[C@@H](C)[C@@](O)(O2)C(=O)C(=O)N2CCCC[C@H]2C(=O)O[C@H]([C@H](C)C[C@@H]2CC[C@@H](OC(=O)C(C)(CO)CO)[C@H](OC)C2)CC(=O)[C@H](C)/C=C(\C)[C@@H](O)[C@@H](OC)C(=O)[C@H](C)C[C@H](C)/C=C/C=C/C=C/1C,scaled lipid accumulation score,[2],0.032
same,scaled lipid accumulation score,[1],0.094
CN1CCN(C2CCN(C(=O)Nc3cc(Oc4ccc(NC(=O)C5(C(=O)Nc6ccc(F)cc6)CC5)c(F)c4)ccn3)CC2)CC1 [Golvatinib (E7050)] [listing 1 of 2 here],scaled lipid accumulation score,[1],0.429
CN1CCN(C2CCN(C(=O)Nc3cc(Oc4ccc(NC(=O)C5(C(=O)Nc6ccc(F)cc6)CC5)c(F)c4)ccn3)CC2)CC1 [Golvatinib (E7050)] [listing 2 of 2 here],scaled lipid accumulation score,[2],0.979 (active)
CC/C=C\C/C=C\C/C=C\C/C=C\C/C=C\C/C=C\CCC(=O)NCCO [Docosahexaenoyl Ethanolamide],scaled lipid accumulation score,[4],0.03
COc1cc(N2CCC(N3CCN(C)CC3)CC2)ccc1Nc1ncnc(Nc2ccccc2S(=O)(=O)C(C)C)n1,scaled lipid accumulation score,[7],≤ 0
same,scaled lipid accumulation score,[5],0.045
same,scaled lipid accumulation score,[6],0.433
same,scaled lipid accumulation score,[1],0.819
COc1cc(OC2CCN(C)CC2)ccc1Nc1ncc2c(n1)n(C1CCCC1)c(=O)n2C [listing 1 of 2 here],scaled lipid accumulation score,[1],1.06 (active)
COc1cc(OC2CCN(C)CC2)ccc1Nc1ncc2c(n1)n(C1CCCC1)c(=O)n2C [listing 2 of 2 here],scaled lipid accumulation score,[2],0.441
C[C@H](C(=O)O)c1ccc(-c2ccccc2)c(F)c1 [(S)-Flurbiprofen],scaled lipid accumulation score,[4],0.003
O=c1cc(N2CCOCC2)oc2c1ccc1ccccc12 [DNA-PK Inhibitor II],scaled lipid accumulation score,[2],≤ 0
COc1ccc(-c2nc(N3CCOCC3)c3sc(CN(C)c4ncc(C(=O)NO)cn4)cc3n2)cn1,scaled lipid accumulation score,[7],0.745
same,scaled lipid accumulation score,[5],0.648
same,scaled lipid accumulation score,[6],0.67
same,scaled lipid accumulation score,[2],0.439
same,scaled lipid accumulation score,[1],0.447 and 0.588
Oc1cccc(-c2nc(N3CCOCC3)c3oc4ncccc4c3n2)c1 [listing 1 of 2 here],scaled lipid accumulation score,[7],0.118
same,scaled lipid accumulation score,[5],0.051 and ≤ -0.005
same,scaled lipid accumulation score,[4],≤ 0
same,scaled lipid accumulation score,[6],≤ -0.009 and ≤ -0.005
same,scaled lipid accumulation score,[2],0.203 and 0.016
same,scaled lipid accumulation score,[1],0.796 and 0.279
Cc1c(CN2CCN(C(=O)[C@H](C)O)CC2)sc2c(N3CCOCC3)nc(-c3cnc(N)nc3)nc12,scaled lipid accumulation score,[7],0.079
same,scaled lipid accumulation score,[5],≤ -0.015
same,scaled lipid accumulation score,[6],≤ -0.016
same,scaled lipid accumulation score,[2],≤ 0
same,scaled lipid accumulation score,[1],≤ 0 and ≤ -0.016
Nc1ccc(C(=O)Nc2cccc(-c3nc(N4CCOCC4)c4oc5ncccc5c4n3)c2)cn1 [listing 1 of 3 here],scaled lipid accumulation score,[1],0.915 (active)
Oc1cccc(-c2nc(N3CCOCC3)c3sccc3n2)c1 [PI3-Kinase .alpha. Inhibitor 2],scaled lipid accumulation score,[4],≤ 0
CC(C)(O)c1cc2nc(-c3cnc(N)nc3)nc(N3CCOCC3)c2s1,scaled lipid accumulation score,[5],≤ -0.005
same,scaled lipid accumulation score,[6],≤ -0.005
same,scaled lipid accumulation score,[1],0.006
Nc1ccc(C(=O)Nc2cccc(-c3nc(N4CCOCC4)c4oc5ncccc5c4n3)c2)cn1 [listing 2 of 3 here],scaled lipid accumulation score,[1],0.995 (active)
Cl.Nc1ccc(C(=O)Nc2cccc(-c3nc(N4CCOCC4)c4oc5ncccc5c4n3)c2)cn1,scaled lipid accumulation score,[6],1.74 (active)
same,scaled lipid accumulation score,[1],1.25 (active)
Nc1ccc(C(=O)Nc2cccc(-c3nc(N4CCOCC4)c4oc5ncccc5c4n3)c2)cn1 [listing 3 of 3 here],scaled lipid accumulation score,[7],≤ -0.009
same,scaled lipid accumulation score,[5],0.031 and ≤ -0.005
same,scaled lipid accumulation score,[6],0.229
same,scaled lipid accumulation score,[2],0.647
O=c1cc(N2CCOCC2)oc2c1ccc1ccccc12,scaled lipid accumulation score,[7],≤ 0
same,scaled lipid accumulation score,[5],≤ 0
same,scaled lipid accumulation score,[6],≤ 0
same,scaled lipid accumulation score,[1],≤ 0 and 0.033
Oc1cccc(-c2nc(N3CCOCC3)c3oc4ncccc4c3n2)c1 [listing 2 of 2 here],scaled lipid accumulation score,[1],0.923 (active)
